According to PubChem BioAssay:
Active and inactive are the calls of the source. Cut-off read from the data, not from the text of the source, unless noted: active = inhibition above about 80%; inactive = the rest.

Key:
[1] = LFS_MB_P medulloblastoma growth inhibition, cell-based, chromothripsis tumors, cisplatin or BGB combos (AID 1671449); details: LFS_MB_P medulloblastoma cells;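 note: cells exposed for 96 hours; 0% = vehicle DMSO and 100% = killing by high DMSO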
[2] = HDN33 neuroblastoma growth inhibition, cell-based, chromothripsis tumors, cisplatin or BGB combos (AID 1671450); details: HDN33 neuroblastoma cells, stronger effect = higher value;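 note: cells exposed to compound for four days; 0% = vehicle DMSO and 100% = cell killing by high DMSO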
[3] = ICB984 medulloblastoma cell growth inhibition, synergistic combos for chromothripsis tumors, cisplatin or BGB combos (AID 1671451; call rule not given here;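 note: cells exposed for 96 hours before readout; 0% = vehicle DMSO and 100% = killing by high DMSO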); details: ICB984 medulloblastoma cells, drug combinations, stronger effect = higher value
[4] = LFS_MB_1R medulloblastoma cell growth inhibition, synergistic combos for chromothripsis tumors, cisplatin or BGB combos (AID 1671452); details: LFS_MB_1R medulloblastoma cells, stronger effect = higher value;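 note: cells exposed for 96 hours before readout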
[5] = HTB85 osteosarcoma cell growth inhibition, synergistic combos for chromothripsis tumors, BGB or cisplatin IC20 combos (AID 1671453); details: HTB85 osteosarcoma cells, drug combinations, stronger effect = higher value;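 note: cells exposed for 96 hours before readout; 0% = vehicle DMSO and 100% = high DMSO killing control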
[6] = CRL2098 osteosarcoma cell growth inhibition, synergistic combos for chromothripsis tumors, BGB or cisplatin IC20 combos (AID 1671454); details: CRL2098 osteosarcoma cells, drug combinations, stronger effect = higher value;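 note: cells exposed for 96 h before readout; 0% = vehicle DMSO and 100% = killing by high DMSO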
[7] = HD-MB03 medulloblastoma cell growth inhibition, synergistic combos for chromothripsis tumors, BGB or cisplatin IC20 combos (AID 1671455; in the data active = inhibition above about 83%;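 note: 0% = vehicle DMSO and 100% = high DMSO as cytotoxic control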); details: HD-MB03 medulloblastoma cells, stronger effect = higher value
[8] = UWB1.289 ovarian carcinoma cell growth inhibition, synergistic combos for chromothripsis tumors, BGB or cisplatin combos (AID 1671456); details: UWB1.289 ovarian carcinoma cells, stronger effect = higher value;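 note: cells exposed to compound for four days; 0% = vehicle DMSO and 100% = killing by high DMSO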
[9] = LFS_MB_2R medulloblastoma cell growth inhibition, synergistic combos for chromothripsis tumors, cisplatin combos (AID 1671457); details: LFS_MB_2R medulloblastoma cells, stronger effect = higher value;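 note: cells exposed to compound for four days before readout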
[10] = MDA-MB-436 breast carcinoma cell growth inhibition, synergistic combos for chromothripsis tumors, BGB or cisplatin combos (AID 1671458; call rule not given here;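 note: cells exposed for 96 hours; 0% = vehicle DMSO and 100% = killing by high DMSO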); details: MDA-MB-436 breast carcinoma growth inhibition, drug combinations, stronger effect = higher value
[11] = UWB1.289_BRCA1 ovarian cancer growth, cell-based, BGB or cisplatin combinations (AID 1671459); details: UWB1.289 BRCA1 ovarian carcinoma, drug combinations, stronger effect = higher value
[12] = human astrocyte viability loss, single and combined drugs, cytotoxicity control for chromothriptic childhood tumor combination screen, cell-based, BGB or cisplatin IC20 combos (AID 1671460); details: Human astrocytes, drug combinations, stronger effect = higher value;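 note: cells exposed to compounds for 96 hours before viability readout; 0% = vehicle and 100% = killing control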
[13] = growth inhibition of BT084 medulloblastoma cells, cell-based, ICGC_MB145, cisplatin and BGB IC40 combos (AID 1671461); details: drug combinations, stronger effect = higher value;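 note: cells exposed to drugs for 96 hours; 0% = vehicle DMSO and 100% = high DMSO full killing control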
[14] = growth inhibition of RCMB18 medulloblastoma cells, cell-based, cisplatin and BGB IC40 combos (AID 1671462); details: stronger effect = higher value;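 note: cells exposed to compound for four days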
[15] = growth inhibition of CRL1545 osteosarcoma cells, cell-based, cisplatin and BGB IC20 combos (AID 1671464); details: stronger effect = higher value;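 note: cells exposed to compound for 96 hours before readout; 0% = vehicle DMSO and 100% = high DMSO killing control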
[16] = circadian clock period modulators, cell-based, LOPAC library, luminescence reporter (AID 2774; call rule not given here;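 note: values are relative to mean of DMSO wells on each plate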); details: circadian reporter cells, at 7 µM, actives lie on both sides
[17] = at 0.5 µM, stronger effect = higher value
[18] = measured here: combination with BGB IC20, at 0.005 µM
[19] = measured here: combination with BGB IC40, at 0.005 µM
[20] = measured here: combination with BGB IC40, at 0.05 µM
[21] = measured here: combination with cisplatin, at 0.5 µM, stronger effect = higher value
[22] = measured here: combination with cisplatin, at 5 µM, stronger effect = higher value
[23] = measured here: with BGB IC20 combination, at 0.5 µM
[24] = measured here: with cisplatin IC20 combination, at 0.5 µM
[25] = measured here: 5 uM single agent, at 5 µM
[26] = measured here: combination with cisplatin, at 0.5 µM
[27] = measured here: combination with cisplatin, at 5 µM
[28] = measured here: with BGB IC20, at 0.5 µM
[29] = measured here: with BGB IC20, at 5 µM
[30] = measured here: with cisplatin IC20, at 0.5 µM
[31] = measured here: with cisplatin IC20, at 5 µM

In the case of `O=P(O)(NCCCl)NCCCl`, the inhibition [1, 17] is reported as -22.2% (inactive), the inhibition [1, 18] is reported as -18.1% and the inhibition [1, 19] is reported as -19.6%. It also gave an inhibition [1, 20] of -1.01%, an inhibition [1, 21] of -31.9% and an inhibition [1, 22] of -32.1%. For the same compound, the inhibition ([2]; BGB combo, at 5 µM) was -3.04%, the inhibition ([2]; at 0.5 µM) was -31.2% (inactive) and the inhibition ([2]; cisplatin combo, at 5 µM) was -23.7%. The inhibition [2, 23] was -28%, the inhibition [2, 24] was -30.2% and the inhibition ([2]; single agent, at 5 µM) was -43.4%. For the same compound, the inhibition ([3]; BGB IC20 combo, at 0.005 µM) was -17.4%, the inhibition ([3]; BGB IC40 combo, at 0.005 µM) was -58.7% and the inhibition ([3]; BGB IC40 combo, at 0.05 µM) was -40.4%. For the same compound, the inhibition ([3]; at 0.5 µM) was -24.2% (inactive), the inhibition ([3]; cisplatin combo, at 0.05 µM) was -45.9% and the inhibition ([3]; cisplatin combo, at 0.5 µM) was -25.8%. For the same compound, the inhibition ([3]; cisplatin combo, at 5 µM) was -10.7%, the inhibition [3, 25] was 3.71% and the inhibition ([4]; at 0.5 µM) was -40.6% (inactive). The inhibition [4, 20] was -43.7%, the inhibition [4, 26] was -71.6% and the inhibition [4, 27] was -97.5%. For the same compound, the inhibition ([5]; at 0.5 µM) was -29.6% (inactive), the inhibition [5, 28] was -31.2% and the inhibition [5, 29] was 0.766%. It also gave an inhibition [5, 30] of -42.4%, an inhibition [5, 31] of 5.56% and an inhibition ([5]; single agent, at 5 µM) of -6.89%. The inhibition ([6]; at 0.5 µM) was -58.4% (inactive), the inhibition ([6]; measured here: combination with BGB at IC20, at 0.5 µM) was -43.5% and the inhibition ([6]; measured here: combination with cisplatin at IC20, at 0.5 µM) was -12.2%. The inhibition ([7]; at 0.5 µM) was -20.7% (inactive), the inhibition ([7]; measured here: combo with BGB at IC20, at 0.5 µM) was -26.7% and the inhibition ([7]; measured here: combo with cisplatin at IC20, at 0.5 µM) was -18.9%. For the same compound, the inhibition ([8]; at 0.5 µM) was -15.1% (inactive), the inhibition ([8]; measured here: inhibition with BGB combination, at 0.05 µM) was -6.88% and the inhibition ([8]; measured here: inhibition with cisplatin combination, at 0.05 µM) was -8.03%. The inhibition ([9]; at 0.5 µM) was -16.7% (inactive), the inhibition [9, 26] was -19.3% and the inhibition [9, 27] was -26.8%. The inhibition ([10]; at 0.5 µM) was -14.5% (inactive), the inhibition ([10]; measured here: BGB combination, at 0.5 µM) was -12.5% and the inhibition ([10]; measured here: BGB combination, at 5 µM) was -5.62%. It also gave an inhibition ([10]; measured here: cisplatin combination, at 0.5 µM) of -16%, an inhibition ([10]; measured here: cisplatin combination, at 5 µM) of -15.6% and an inhibition ([11]; BGB combination, concentration series, at 5 µM) of -1.33%. For the same compound, the inhibition ([11]; at 0.5 µM) was -15.6% (inactive), the inhibition ([11]; cisplatin combination, concentration series, at 5 µM) was -23% and the inhibition ([12]; at 0.5 µM) was -6.45% (inactive). The inhibition ([12]; measured here: combo with BGB IC20, at 0.5 µM) was -2.47%, the inhibition ([12]; measured here: combo with cisplatin IC20, at 0.5 µM) was -6.44% and the inhibition ([13]; at 0.5 µM) was -3.8% (inactive). It also gave an inhibition ([13]; cisplatin combination, at 0.5 µM) of 2.29%, an inhibition ([13]; cisplatin combination, at 5 µM) of -12.8% and an inhibition ([13]; measured here: BGB IC40 combination 0.05 uM, at 0.05 µM) of -21.5%. The inhibition ([13]; single agent, at 5 µM) was -15.7%, the inhibition ([14]; at 0.5 µM) was -17.3% (inactive) and the inhibition ([14]; cisplatin combo, at 5 µM) was 5.67%. It also gave an inhibition ([14]; measured here: BGB IC40 combination, at 0.05 µM) of -4.66%, an inhibition [14, 26] of -18.6% and an inhibition ([14]; single agent, at 5 µM) of -40.3%. For the same compound, the inhibition ([15]; at 0.5 µM) was -42.1% (inactive), the inhibition [15, 23] was -36.5% and the inhibition [15, 24] was -44.9%. The inhibition ([15]; single agent, at 0.05 µM) was -55% and the inhibition ([15]; single agent, at 5 µM) was -25.3%.

With `O=C(CCCN1CCC2(CC1)C(=O)N(CCc1ccc(N=C=S)cc1)CN2c1ccccc1)c1ccc(F)cc1` the period change [16] was 0.03 h (inactive).

For `C[C@]12CC[C@H]3[C@@H](CCC4C[C@H](O)CC[C@@]43C)[C@@H]1CC[C@@H]2O` (stereo partly specified), the period change [16] was 0.065 h (inactive).

With `C=CCN1CCC2(C)c3cc(O)ccc3CC1[C@@H]2C` (stereo partly specified) the period change [16] was -0.025 h (inactive).

For `COc1cc(C2c3cc4c(cc3C(O)C3COC(=O)C23)OCO4)cc(OC)c1OC` (stereo unspecified), the inhibition [1, 17] was 9.19% (inactive), the inhibition [1, 18] was -13.4% and the inhibition [1, 19] was -36%. It also gave an inhibition [1, 20] of 14.5%, an inhibition [1, 21] of -15.6% and an inhibition [1, 22] of 45.9%. For the same compound, the inhibition ([2]; BGB combo, at 5 µM) was 67.6%, the inhibition ([2]; at 0.5 µM) was 76.5% (inactive) and the inhibition ([2]; cisplatin combo, at 5 µM) was 70.5%. The inhibition [2, 23] was 69.9%, the inhibition [2, 24] was 66.6% and the inhibition ([2]; single agent, at 5 µM) was 91.8%. For the same compound, the inhibition ([3]; BGB IC20 combo, at 0.005 µM) was 44.2%, the inhibition ([3]; BGB IC40 combo, at 0.005 µM) was 19.6% and the inhibition ([3]; BGB IC40 combo, at 0.05 µM) was 10.9%. For the same compound, the inhibition ([3]; at 0.5 µM) was -21.6% (inactive), the inhibition ([3]; cisplatin combo, at 0.05 µM) was 7.4% and the inhibition ([3]; cisplatin combo, at 0.5 µM) was -22.1%. The inhibition ([3]; cisplatin combo, at 5 µM) was 19.8%, the inhibition [3, 25] was 19.6% and the inhibition ([4]; at 0.5 µM) was 38.7% (inactive). It also gave an inhibition [4, 20] of 42.5%, an inhibition [4, 26] of 54.6% and an inhibition [4, 27] of 60.9%. The inhibition ([5]; at 0.5 µM) was 72.2% (inactive), the inhibition [5, 28] was 55.2% and the inhibition [5, 29] was 54%. The inhibition [5, 30] was 72.6%, the inhibition [5, 31] was 73% and the inhibition ([5]; single agent, at 5 µM) was 89.8%.
